Only some compounds are listed: those with a hit (about 5.8% of all), similar ones and a draw of the others.
TRPV1 agonist: agonists of human vanilloid receptor 1 (TRPV1). 320,000 compounds, 0.19% hits. activation, % at 8.33 µM. AID 540275. TRPV1-expressing cells, Fluo-8 calcium influx, agonist mode. Q8NER1; in the data active means activation above about 80%; inconclusive means between about 30% and that limit; further: 0% is about no effect
Target sequence (Q8NER1 whole entry, looked up): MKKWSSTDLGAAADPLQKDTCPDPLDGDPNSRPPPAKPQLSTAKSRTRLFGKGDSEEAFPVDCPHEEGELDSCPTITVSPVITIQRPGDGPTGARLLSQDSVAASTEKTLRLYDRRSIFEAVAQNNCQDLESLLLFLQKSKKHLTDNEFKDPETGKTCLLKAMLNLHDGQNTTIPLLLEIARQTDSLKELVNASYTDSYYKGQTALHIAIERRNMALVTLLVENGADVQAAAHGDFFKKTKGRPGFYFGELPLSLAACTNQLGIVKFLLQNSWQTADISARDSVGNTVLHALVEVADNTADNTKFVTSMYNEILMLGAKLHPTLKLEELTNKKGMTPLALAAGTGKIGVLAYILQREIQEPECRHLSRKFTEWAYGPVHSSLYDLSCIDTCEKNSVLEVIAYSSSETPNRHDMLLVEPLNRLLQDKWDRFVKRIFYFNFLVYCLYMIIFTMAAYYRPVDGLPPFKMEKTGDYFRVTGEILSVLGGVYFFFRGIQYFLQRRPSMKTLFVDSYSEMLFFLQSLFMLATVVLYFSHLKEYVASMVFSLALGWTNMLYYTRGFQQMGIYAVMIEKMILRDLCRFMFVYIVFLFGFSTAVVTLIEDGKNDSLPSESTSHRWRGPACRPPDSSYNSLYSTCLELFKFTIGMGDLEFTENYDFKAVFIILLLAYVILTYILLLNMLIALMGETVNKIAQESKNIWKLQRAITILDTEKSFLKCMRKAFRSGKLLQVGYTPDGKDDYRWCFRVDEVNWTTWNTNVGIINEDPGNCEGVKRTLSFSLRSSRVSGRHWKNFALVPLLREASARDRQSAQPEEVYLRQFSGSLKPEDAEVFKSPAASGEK
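Fluo-8 calcium influx in TRPV1-expressing cells, kinetic read (ex 480/em 520 nm). Compound added and read 3 min for agonist activity, followed by capsaicin at EC20 final and 2 min further read for enhancement.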
RORg inh: inhibitors of mouse ROR gamma transcriptional activity; AID 2551; Potency, µM (series often up to 53.6 µM), for the others: top-dose activity change, negative = inhibition, hits mostly inhibitors; Drosophila S2 Gal4-RORgamma UAS-luciferase reporter, 20 h; 310,000 compounds, 5.4% hits; further: potency means the concentration at half of the fitted maximal effect; on the % scale 0 is the no-effect control and ±100 the full control effect; nearly all actives have a fitted effect of over 60% in size
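ROR gamma transcriptional activity was tracked as Gal4-UAS luciferase output in stably transfected Drosophila Schneider cells, with compound added 1 hr before 700 uM copper sulfate induction and a 20 hr ambient-temperature incubation.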
TRPV1 potentiator: potentiators of human vanilloid receptor 1 (TRPV1) | Q8NER1 | TRPV1-expressing cells, Fluo-8 calcium influx, capsaicin EC20 potentiation | potentiation, % at 8.33 µM | 320,000 compounds, 0.02% hits; in the data active means potentiation above about 80%; inconclusive means between about 30% and that limit; further: 0% is about no effect
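Fluo-8 calcium influx in TRPV1-expressing cells, kinetic read (ex 480/em 520 nm). Compound added and read 3 min for agonist activity, followed by capsaicin at EC20 final and 2 min further read for enhancement.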
uPA surface inh: blocks generation of uPA at the cell surface. cell surface uPA generation assay, qHTS. Potency, µM (titrated, usually from 38.3 µM), for inactives: at the highest dose activity change, negative = inhibition, actives largely listed as inhibitors. 330,000 compounds, 0.31% hits; active means well fitted inhibition curve with a large enough effect; inconclusive means small, poorly fitted or top-dose-only effect; inactive means no such curve, though single readings can be large or run the other way; tested in mouse RAW 264.7 cells; further: potency means the concentration at half of the fitted maximal effect; on the % scale 0 is the no-effect control and ±100 the full control effect; nearly all actives have a fitted effect of over 55% in size
VP16 counter: inhibits Gal4-VP16 luciferase reporter, ROR gamma counter-screen; Drosophila S2 Gal4-VP16 UAS-luciferase, luminescence, 20 h; Potency, µM (doses to about 53.6 µM), without a hit: at the highest dose activity, negative = inhibition, usual class: inhibitors; 310,000 compounds, 3.5% hits;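 further: Gal4-VP16 expression switched on by copper sulfate through the metallothionein promoter; potency means the concentration at half of the fitted maximal effect; on the % scale 0 is the no-effect control and ±100 the full control effect; nearly all actives have a fitted effect of over 50% in size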
The depositor's hits bear a star; ? = inconclusive; nt = no result shown; [ ] = dose if it differs, or a comment. Unless noted, the call rests on the fitted dose curve; in most records, active means well fitted curve in the direction sought with a large enough effect; inconclusive means small, poorly fitted or top-dose-only effect, or another doubt; inactive means no such curve, though single readings can be large; an effect the other way counts as inactive or inconclusive.

SMILES	TRPV1 agonist	RORg inh	TRPV1 potentiator	uPA surface inh	VP16 counter
OCCC1CN(Cc2cccc3nonc23)CCN1C1CCCCC1 (stereo unspecified)	0	1%	4	-5%	1%
CC(C)Oc1ccc(CCC(=O)N/N=C/c2ccc3c(c2)OCO3)cc1	?	-12%	-7	5%	-6%
COCCNC(=S)N=Nc1c(O)[nH]c2c(C)cc(C)cc12	2	2.2µM*	-3	-13%	7.9µM*
Cc1ccc(-c2csc3nc(SCC(=O)Nc4ccc(Cl)c(C(=O)O)c4)[nH]c(=O)c23)cc1	-3	3%	7	-3%	8%
CC(C)Nc1ncnc2c1cnn2-c1ccccc1	12	?	-11	?	14µM*
CC(C)(C)n1ncc2c(=O)n(CC(=O)NCc3ccccc3)cnc21	0	10µM*	5	-9%	?
COCCNC(=O)Cn1nc(-c2ccccc2C)ccc1=O	-1	5%	18	-7%	-10%
COc1ccccc1/C=C1\NC(=S)N(CC2CCCO2)C1=O (stereo unspecified)	0	15%	8	5%	13µM*
CCN(CC)CCn1c(=S)[nH]c2cc(C(=O)NCc3ccccc3Cl)ccc2c1=O	2	-14%	2	-9%	-4%
Cc1ccc(NC(=O)c2csc(-c3ccccc3)c2C)cc1	-3	2µM*	18	-13%	2µM*
O=C(N/N=C/C=C/c1ccccc1[N+](=O)[O-])c1cc(-c2ccccc2)n[nH]1	2	7.1µM*	1	-3%	14µM*
O=C(CSc1ccc(F)cc1)Nc1nnc(-c2ccco2)o1	0	nt	-4	-2%	nt
CC1CCCN(S(=O)(=O)c2ccc(NC(=O)CNC3CCCC3)cc2)C1 (stereo unspecified)	6	12%	-3	-1%	7%
O=C(NCc1ccccn1)c1cn(-c2ccccc2)nc1-c1ccc(Cl)cc1	?	37%	-5	1%	0%
CCOc1ccc(C(=O)NC(=S)Nc2cccnc2)cc1	5	-16%	-11	-1%	0%
CCOC(=O)C(C)Sc1nnc(NC(=O)c2ccc3c(c2)OCO3)s1 (stereo unspecified)	?	10µM*	7	3%	-21%
O=C(NC(=S)Nc1ccc(Cc2ccncc2)cc1)c1ccc(F)cc1	11	4.5µM*	-7	-5%	?
Nc1ccccc1SC1CC(=O)N(Cc2ccccc2)C1=O (stereo unspecified)	11	5%	-11	3%	0%[10 µM]
COc1ccc(/C=N/Nc2nc(N3CCCC3)nc(N3CCCC3)n2)cc1	23	5µM*	-18	-8%	?
COc1cc(NC(=S)NCc2ccco2)cc(OC)c1	?	5.6µM*	-14	-2%	4%[0.365 µM]
O=S(=O)(NCC1CCCO1)c1ccc(-c2ccc(S(=O)(=O)NCC3CCCO3)cc2)cc1 (stereo unspecified)	3	4.5µM*	15	-11%	5.6µM*
O=C(/C=C/c1ccccc1)CC(=O)c1ccccc1O	20	?	-6	8.9µM*	11µM*
COc1cccc(C(=O)NC(=S)Nc2cccnc2)c1	4	?	-19	0%	-25%
CC1(C)N=c2ccc([N+](=O)[O-])c(N)c2=[N+]1[O-]	-2	-30%	10	10µM*	-20%
Cc1ccc(N(NC(=O)C(O)(c2ccccc2)c2ccccc2)C(=O)CCl)cc1	11	6.3µM*	21	-12%	7.9µM*
SMILES	TRPV1 agonist	RORg inh	TRPV1 potentiator	uPA surface inh	VP16 counter
Cc1ccc(-c2nc3ccccn3c2NC(=O)c2ccco2)cc1	3	40µM*	?	-6%	12%
O=C(N/N=C/c1cccc2nccnc12)c1ccccc1O	nt	2.5µM*	nt	-1%	3.2µM*
COc1cccc(OC)c1C(=O)NC(=S)Nc1ccc2c(c1)OCCO2	0	13µM*	0	1%	-15%
CCn1c(-c2cc(-c3ccc(C)c(C)c3)nc3ccccc23)n[nH]c1=S	?	10µM*	-7	nt	-17%
CC1Sc2ccc(S(=O)(=O)CCC(=O)NCc3ccc(Cl)cc3)cc2NC1=O (stereo unspecified)	7	35%	-1	-3%	-14%
Cn1ncc(Cl)c1C(=O)N1CCN(c2ccc(F)cc2)CC1	-1	nt	-2	16%	nt
Cc1cc(NCCN2CCOCC2)n2nc(C)c(-c3ccc(Cl)cc3)c2n1	3	-38%	-13	-6%	-15%
COc1ccc(OC)c(-n2c(-c3cccc(C)c3)n[nH]c2=S)c1	-1	2.5µM*	-5	2%	-29%
NC(=S)Cc1nc(-c2ccccc2)cs1	13	11µM*	-3	8%	8.9µM*
CC(=O)Nc1c(C)cc(S(C)(=O)=O)cc1C	-1	-8%	-2	8%	-6%
COc1ccc(C(=O)/C=C/c2cn(CC(O)CN(CC(C)C)CC(C)C)c3ccccc23)cc1OC (stereo unspecified)	-4	nt	?	nt	nt
CN(C)c1ccc(/C=N\NC(=O)c2cccc3cc[nH]c23)cc1	?	7.9µM*	-9	?	?
COc1ccc2c(c1)c([C@@H]1[C@H](C)[C@H]3CCCC[C@H]3CN1S(=O)(=O)c1ccc(C)cc1)cn2C	nt	nt	nt	0%	nt
CCn1nc(C(=O)Nc2nc3ccccc3[nH]2)c2ccccc2c1=O	7	11µM*	-8	-3%	?
CCOc1cnc(-c2c(-c3c(F)cccc3Cl)noc2C)o1	25	-31%	-8	1%	?
Cc1ccc(C2=NC3(CCCCC3)N=C2SCC(=O)Nc2ccc3c(c2)OCCO3)cc1	-6	?	23	-19%	-4%
CNC(=S)N/N=C/c1c(C)cccc1Cl	-4	2.2µM*	9	0%	4µM*
O=C(CP(=O)(c1ccccc1)c1ccccc1)N/N=C/c1cc(Br)cc(Br)c1O	-2	1.1µM*	26	-4%	2.5µM*
O=C(Cc1ccccc1)N[C@H](c1ccccc1)P(=O)(O)CO	-1	2.8µM*	25	8%	-4%
Clc1ccc2[nH]c3c(N4CCC5(CC4)OCCO5)ncnc3c2c1	?	?	-21	-11%	?
CCn1c(=O)c(C(=O)NCc2ccc(F)cc2)c(O)c2ccccc21	4	13µM*	1	0%	?
CCn1c(=N)n(CC(=O)c2cccc([N+](=O)[O-])c2)c2ccccc21	-2	-25%	8	-2%	-2%
Cc1c(C(=O)NCc2ccc(S(N)(=O)=O)cc2)oc2ccc(Cl)cc12	1	11%	-1	7%	-2%
O=C(O)CO.[NH2-].[NH2-].[Pt+2]	nt	1%	nt	nt	-2%
O=C(NCCCCN1CCOCC1)c1cc2ccccc2o1	nt	8%	nt	nt	-5%
Cc1ccccc1Cn1c(=O)c2c(nc3n2CCN3Cc2ccco2)n(C)c1=O	nt	nt	nt	2%	nt
CCOC(=O)c1sc(NC(=S)NC(=O)C2CC2)cc1C	19	1µM*	-7	5%	1µM*
Cc1ccc(NC(=S)NCCN(C2CCCCC2)C2CCCC2)cc1C	6	5µM*	-1	2%	-1%[10 µM]
c1ccc(-c2noc(-c3cccc4ccccc34)n2)nc1	14	?	-14	-10%	10µM*
